Most compounds without a hit are left out; they make up all but 3.6% or so of the library.
mHTT-CaM PPI inh = inhibitors of human mutant huntingtin-calmodulin interaction; AID 1671202; P42858; inhibition, % at 15 µM; 3.6% of 190,000 active; AlphaScreen His-mHTT/GST-CaM binding, luminescence;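 further: 0% = both proteins with DMSO and 100% = one protein alone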
Target sequence (P42858 whole entry, looked up, stated change not applied): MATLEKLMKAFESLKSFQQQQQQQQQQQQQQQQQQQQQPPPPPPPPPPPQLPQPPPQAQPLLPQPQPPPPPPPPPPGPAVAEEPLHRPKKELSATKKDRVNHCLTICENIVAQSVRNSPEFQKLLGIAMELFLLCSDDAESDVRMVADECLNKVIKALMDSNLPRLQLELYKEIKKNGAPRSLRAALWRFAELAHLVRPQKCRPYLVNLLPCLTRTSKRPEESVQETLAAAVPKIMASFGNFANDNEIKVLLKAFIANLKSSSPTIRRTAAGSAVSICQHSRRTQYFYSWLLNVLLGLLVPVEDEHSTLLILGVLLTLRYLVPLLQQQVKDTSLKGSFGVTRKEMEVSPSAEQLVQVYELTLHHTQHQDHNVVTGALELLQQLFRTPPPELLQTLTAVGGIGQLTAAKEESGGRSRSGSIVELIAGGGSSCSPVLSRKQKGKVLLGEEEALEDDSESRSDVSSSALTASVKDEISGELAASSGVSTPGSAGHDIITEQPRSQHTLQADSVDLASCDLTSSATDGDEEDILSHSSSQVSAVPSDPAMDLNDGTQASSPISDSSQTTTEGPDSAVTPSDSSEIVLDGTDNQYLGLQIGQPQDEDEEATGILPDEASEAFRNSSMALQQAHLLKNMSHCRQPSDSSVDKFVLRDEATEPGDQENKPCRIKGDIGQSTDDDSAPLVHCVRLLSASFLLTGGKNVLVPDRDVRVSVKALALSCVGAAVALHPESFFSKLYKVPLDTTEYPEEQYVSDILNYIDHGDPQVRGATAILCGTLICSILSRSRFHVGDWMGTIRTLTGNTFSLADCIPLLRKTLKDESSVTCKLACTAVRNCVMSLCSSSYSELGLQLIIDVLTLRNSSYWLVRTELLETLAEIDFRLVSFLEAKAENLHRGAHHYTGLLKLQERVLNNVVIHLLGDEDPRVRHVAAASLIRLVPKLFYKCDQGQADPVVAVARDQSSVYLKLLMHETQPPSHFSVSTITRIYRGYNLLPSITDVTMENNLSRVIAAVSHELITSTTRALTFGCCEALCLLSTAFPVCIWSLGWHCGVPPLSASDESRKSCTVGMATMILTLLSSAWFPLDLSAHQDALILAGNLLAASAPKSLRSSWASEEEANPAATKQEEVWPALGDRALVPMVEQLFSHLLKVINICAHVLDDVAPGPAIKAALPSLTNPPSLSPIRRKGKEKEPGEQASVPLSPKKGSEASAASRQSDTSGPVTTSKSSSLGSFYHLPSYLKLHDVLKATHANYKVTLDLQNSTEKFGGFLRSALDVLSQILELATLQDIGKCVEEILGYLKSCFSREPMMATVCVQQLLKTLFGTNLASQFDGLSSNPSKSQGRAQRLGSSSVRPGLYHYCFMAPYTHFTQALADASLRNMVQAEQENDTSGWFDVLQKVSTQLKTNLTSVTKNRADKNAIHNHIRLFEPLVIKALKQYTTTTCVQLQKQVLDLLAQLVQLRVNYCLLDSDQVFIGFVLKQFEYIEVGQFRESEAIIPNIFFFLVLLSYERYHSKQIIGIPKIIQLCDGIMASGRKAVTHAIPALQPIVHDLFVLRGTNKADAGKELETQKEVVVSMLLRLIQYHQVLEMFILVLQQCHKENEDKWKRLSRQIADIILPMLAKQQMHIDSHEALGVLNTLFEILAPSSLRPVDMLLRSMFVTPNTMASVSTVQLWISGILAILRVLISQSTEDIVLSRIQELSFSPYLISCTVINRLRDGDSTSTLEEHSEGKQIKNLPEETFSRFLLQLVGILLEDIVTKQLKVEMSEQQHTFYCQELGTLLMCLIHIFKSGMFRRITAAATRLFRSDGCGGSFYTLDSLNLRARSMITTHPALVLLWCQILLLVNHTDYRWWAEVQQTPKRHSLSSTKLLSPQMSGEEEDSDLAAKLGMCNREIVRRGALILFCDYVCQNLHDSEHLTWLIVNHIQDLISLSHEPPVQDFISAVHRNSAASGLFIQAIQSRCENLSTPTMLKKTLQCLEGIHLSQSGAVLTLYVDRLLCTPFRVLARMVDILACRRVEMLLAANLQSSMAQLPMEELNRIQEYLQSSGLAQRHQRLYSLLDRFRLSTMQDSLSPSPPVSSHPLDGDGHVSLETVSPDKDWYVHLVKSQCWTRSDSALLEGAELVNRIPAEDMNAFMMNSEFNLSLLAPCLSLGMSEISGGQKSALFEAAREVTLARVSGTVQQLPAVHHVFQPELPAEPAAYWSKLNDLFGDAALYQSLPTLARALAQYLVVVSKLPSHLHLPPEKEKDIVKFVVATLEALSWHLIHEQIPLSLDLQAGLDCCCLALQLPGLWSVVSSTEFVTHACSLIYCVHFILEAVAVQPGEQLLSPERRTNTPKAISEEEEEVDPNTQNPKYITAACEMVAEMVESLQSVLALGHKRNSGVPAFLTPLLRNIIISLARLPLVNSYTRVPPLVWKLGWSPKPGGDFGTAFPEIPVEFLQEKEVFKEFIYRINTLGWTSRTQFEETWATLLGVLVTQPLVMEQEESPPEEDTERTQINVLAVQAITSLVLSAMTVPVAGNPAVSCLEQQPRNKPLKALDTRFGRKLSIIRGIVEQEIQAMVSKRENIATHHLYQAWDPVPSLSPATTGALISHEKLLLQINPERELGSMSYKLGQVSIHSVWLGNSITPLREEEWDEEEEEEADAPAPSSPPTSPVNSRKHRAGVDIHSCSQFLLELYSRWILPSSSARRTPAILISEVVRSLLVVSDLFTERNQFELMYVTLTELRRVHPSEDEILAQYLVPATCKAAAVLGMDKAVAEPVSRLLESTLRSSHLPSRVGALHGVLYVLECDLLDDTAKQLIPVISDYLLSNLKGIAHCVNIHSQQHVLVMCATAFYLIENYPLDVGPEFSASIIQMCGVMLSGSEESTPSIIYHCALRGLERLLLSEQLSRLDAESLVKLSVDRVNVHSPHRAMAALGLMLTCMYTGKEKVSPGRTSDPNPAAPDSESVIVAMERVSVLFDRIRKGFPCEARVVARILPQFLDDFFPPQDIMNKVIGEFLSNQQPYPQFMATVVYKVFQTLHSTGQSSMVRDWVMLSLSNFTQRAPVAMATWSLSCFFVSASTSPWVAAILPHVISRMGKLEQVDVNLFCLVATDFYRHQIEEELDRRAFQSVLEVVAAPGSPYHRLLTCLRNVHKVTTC
Pf apPOL inh = Pf-apPOL DNA polymerase inhibition | AID 1794808 | inhibition, % at 10 µM | Recombinant Pf-apPOL, molecular beacon fluorescence, 1.5 h | 0.25% of 210,000 active
* = called active by the depositor; i = inactive; . = no result given. No stated cut-off is given here; in the data, active means inhibition above about 50%; inactive means the rest.

SMILES	mHTT-CaM PPI inh	Pf apPOL inh
COc1cc(C=C2Oc3cc(OC(C)=O)cc(C)c3C2=O)cc(OC)c1OC	-1.0	3.0
CC(=O)c1ccc(N2CCN(C(=O)C3Oc4ccccc4NC3=O)CC2)cc1 (configuration not stated)	44.9	-1.4
CC(C)Sc1ccc(CC(=O)N2CCC(Cn3ccnc3)CC2)cc1	-0.8	-7.2
CCCN1C(=O)C(=O)c2cc(Br)ccc21	25.0	-68.3
COc1cc(/C=C(\C#N)c2nc(-c3ccc(Br)cc3)cs2)ccc1O	2.9	-2.1
Cc1ccc(N(C(=O)c2ccccc2)C2C=CS(=O)(=O)C2)cc1 (configuration not stated)	-4.0	-2.7
N#CC1=C(N)OC2=C(CC/C2=C\c2ccc(F)cc2)C1c1ccc(F)cc1 (configuration not stated)	77.0*	1.1
CCC(=O)NC(c1ccccc1)c1cc([N+](=O)[O-])c2cccnc2c1O (configuration not stated)	100.0*	0.7
COc1ccc(C=C2Oc3cc(OCC(=O)O)ccc3C2=O)cc1	4.0	61.4*
COc1ccc(-c2csc(Nc3ccccn3)n2)cc1OC	49.7	-4.6
Cc1ccc(/C=C2\N=C(c3cccc(C)c3)OC2=O)cc1	-1.0	-2.9
c1ccc(C2C3=C(CCCC3)Nc3nc4ccccc4n32)cc1 (configuration not stated)	100.0*	0.3
Cn1c(=O)[nH]cc(C(=O)Nc2cccc(NS(C)(=O)=O)c2)c1=O	-10.8	4.3
Cc1nc(N)sc1-c1csc(Nc2cccc(O)c2)n1	51.4*	1.0
CC(=O)NC(c1ccc(N(C)C)cc1)c1cc(Cl)c2cccnc2c1O (configuration not stated)	96.0*	-4.7
CC(Cc1ccccc1)NC(=O)c1ccccc1Cl (configuration not stated)	-10.5	-0.5
O=c1c(NCCc2ccc(Cl)cc2)nc2ccncc2n1Cc1ccccc1	-12.1	7.3
CCOc1ccccc1NC(=O)c1c(NCc2cccn2C)sc2c1CCC2	21.0	-15.1
CC(=O)C1=C(C)NC(SCC(=O)c2ccc(C)cc2)=C(C#N)C1c1ccco1 (configuration not stated)	-11.8	-3.0
Cc1ccc(NC(=O)CCS(=O)(=O)c2ccc(Br)cc2)cc1C	8.0	-0.1
N#Cc1c(N)nc(SCC(=O)c2ccc([N+](=O)[O-])cc2)c(C#N)c1-c1ccccc1	15.0	-1.2
COc1cc(C(=O)Nc2cccc(NC(=O)c3ccccc3)c2)cc(OC)c1OC	52.3*	-1.0
COc1cc(C2CC(=O)Nc3n[nH]c(-c4ccccc4)c32)cc(OC)c1OC (configuration not stated)	100.0*	-4.9
CC(C)Cn1cc2c3c(cccc31)CN(C(=O)c1cnccn1)CC2	18.8	-1.9
COc1ccc(-c2ncc3ccccn23)cc1OC	4.0	-2.2
SMILES	mHTT-CaM PPI inh	Pf apPOL inh
COc1ccccc1N1CCN(CC(O)COc2cccc3ccccc23)CC1 (configuration not stated)	23.0	-6.6
COc1ccccc1C(=O)N/C(=C/c1ccc2c(c1)OCO2)C(=O)NC(CC(C)C)C(=O)O (configuration not stated)	3.0	3.1
Cc1nn(Cc2ccc(Cl)cc2)c(C)c1NC(=O)c1noc2c1CCCCC2	67.2*	1.8
COc1cc(NC(=O)N2CCCC2c2ccccc2C)cc(OC)c1OC (configuration not stated)	-0.9	-1.2
O=S(=O)(O)c1cc(Br)ccc1I	.	-13.6
COc1cccc(CNC(=O)C2CCCN(c3nnc4c(Cl)cccn34)C2)c1 (configuration not stated)	2.3	-1.3
Cc1ccc2c(c1)/C(=C/c1ccccc1Cl)C(=O)N2	16.0	-3.1
CC1CCc2c(sc3nc4c5ccccc5c(NCc5ccco5)nn4c(=O)c23)C1 (configuration not stated)	35.1	0.1
CN(C)C(=O)c1cc2c(s1)CCC(C(=O)Nc1cc(F)ccc1F)C2 (configuration not stated)	-2.8	-6.4
CN1CCOc2ccc(NC(=O)c3ccccc3Br)cc2C1=O	-2.7	-3.7
O=C(Cn1cnc2c(sc3cccc(Cl)c32)c1=O)Nc1ccccc1C(F)(F)F	2.6	11.1
COc1ccc2nc(SC(=O)c3ccccc3Cl)nc(C)c2c1	99.0*	-7.3
CCOC(Cn1c(SCC(=O)NCCc2ccccc2)nc2ccccc2c1=O)OCC	3.0	-3.2
Cc1ccc(S(=O)(=O)N2N=C(C3CCCCC3)CC2(O)C(F)(F)F)cc1 (configuration not stated)	0.0	6.0
CCCSc1nnc2c(n1)OC(c1cccnc1)Nc1ccccc1-2 (configuration not stated)	0.0	51.9*
Cc1nc2c(C(=O)NCc3cccnc3)cnn2c(C)c1Cc1cccc(Br)c1	58.0*	-9.0
COc1cccc(C2CC(c3cc(C)ccc3C)=NN2C(=O)CN2CCCCC2)c1 (configuration not stated)	67.4*	-6.6
O=C(CN1CCc2ccccc2C1C(=O)N1CCCCC1)Nc1ccc(F)cc1Cl (configuration not stated)	68.3*	2.8
COc1ccc(CNC(=O)C2CN(S(=O)(=O)c3cccnc3)CC23CCCCC3)cc1 (configuration not stated)	3.4	-3.1
COc1ccc(/C=C2\C=C(c3ccccc3)N(c3ccc(F)cc3)C2=O)cc1	53.0*	5.4
CC(C)c1c(C2CCN(C(=O)c3ccc(Br)o3)CC2)noc1N	0.0	-0.7
CCC(=O)NC(c1ccccc1OC)c1cc([N+](=O)[O-])c2cccnc2c1O (configuration not stated)	100.0*	-3.9
CN(C)CCCNC(=O)c1ccc(/C=N/O)[n+](C)c1	i	0.9
Cc1ccc(S(=O)(=O)N=C2C=CC(=O)C(Br)=C2)c(C)c1	93.0*	-8.2
CCCNc1c(N)cc(C(F)(F)F)cc1[N+](=O)[O-]	55.0*	-41.2
SMILES	mHTT-CaM PPI inh	Pf apPOL inh
COc1ccc2cc(C(=O)N3CCCC(c4nnc(-c5ccccc5F)s4)C3)[nH]c2c1 (configuration not stated)	-5.9	-9.9
Cc1cccc(OC(C)C(=O)N2CCN(c3ccc4nncn4n3)CC2)c1C (configuration not stated)	-11.9	-5.3
Cc1ccc(NC(=O)N2CCC(n3c(-c4ccoc4)nc4cccnc43)C2)cc1F (configuration not stated)	4.0	-1.7
CC(=O)C1=C(C)NC(SCC(=O)c2ccc([N+](=O)[O-])cc2)=C(C#N)C1c1ccccc1Cl (configuration not stated)	60.9*	-18.1
CC(C)(C)c1cc(C(c2ccccc2O)N2CCOCC2)cc(C(C)(C)C)c1O (configuration not stated)	52.3*	11.9
CCCn1cnnc1C1CCCN(C(=O)c2cc(F)ccc2F)C1 (configuration not stated)	-7.6	-1.1
O=C(Nc1nc(-c2cccnc2)cs1)c1ccc(S(=O)(=O)N2CCc3ccccc32)cc1	9.0	-4.8
COCC(=O)Nc1nn(C)c2c1CC(C)C(=O)N2 (configuration not stated)	-14.0	-1.4
O=C1C=C2c3ccccc3CC3(CCCC3)N2C1=O	84.0*	0.3
COc1cc(/C=C2/C(=O)N(c3ccccc3)N=C2C)ccc1OCc1ccccc1	10.0	-2.7
Cc1ccnc2c1ccc1cccnc12	100.3*	.
O=C(Nc1ccc(NC(=O)C(Cl)Cl)cc1)C(Cl)Cl	11.6	-2.4
Fc1ccc(-c2ccc(CNCc3ccco3)o2)cc1	8.9	-1.7
CCN(CC(=O)N1CCCc2c1c(=O)oc1ccc(O)cc21)c1cccc(C)c1	-2.0	-9.2
COc1cccc(C2C3=C(Nc4c2c(=O)n(C)c(=O)n4C)c2ccccc2C3=O)c1 (configuration not stated)	5.0	1.4

Screening data deposited in PubChem by University of Kansas High Throughput Screening Laboratory.
